The record followed here is PubChem BioAssay (NCATS).

One assay deals with MCC-13. As to the kind of experiment: qHTS assay to identify novel small-molecules to repurpose for Merkel cell carcinoma treatment (AID 1296009). Further: nearly all actives have a fitted effect of over 60% in size. The conditions noted are these: MCC and control cell lines, CellTiter-Glo viability, 72 h; series mostly up to 46 µM. In outline:
(§1)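 Cells were treated for 72 hr at 37 degree celsius with compounds in 8- or 11-point dose response. Viability was read by CellTiter-Glo luminescence, normalized to no-cell (cytotoxicity) and DMSO controls.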

The subject of another assay is MCC-26. Described as above. The conditions noted are these: MCC and control cell lines, CellTiter-Glo viability, 72 h; series mostly up to 46 µM. A digest of the protocol:
as §1
(In general: In ATP-based viability assays light output follows the ATP content of the culture.)

For another assay, the system named is MKL-1. The assay is described as above. The conditions noted are these: MCC and control cell lines, CellTiter-Glo viability, 72 h; series mostly up to 46 µM. A digest of the protocol:
as §1

A further assay deals with MKL-2. Described as above. The conditions noted are these: MCC and control cell lines, CellTiter-Glo viability, 72 h; series mostly up to 46 µM. In outline:
as §1

For another assay, the system named is UISO. Described as above. The conditions noted are these: MCC and control cell lines, CellTiter-Glo viability, 72 h; series mostly up to 46 µM. A digest of the protocol: as §1
In the next assay the test system is C33A. As to the kind of experiment: Primary qHTS to identify gynecologic anti-cancer compounds using libraries of approved drugs and bioactive compounds (AID 1345084). Further: nearly all actives have a fitted effect of over 55% in size. To be noted: Gynecologic cancer cell panel viability, ATPlite luminescence, 48 h; series mostly up to 57.5 µM. A digest of the protocol:
(§2)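 48 h compound exposure at 37 C, 5% CO2; five-point qHTS. ATPlite luminescence readout of cell ATP.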

The test system of the next assay is CAOV3. The description is as above. The conditions noted are these: Gynecologic cancer cell panel viability, ATPlite luminescence, 48 h; series mostly up to 57.5 µM. In outline:
as §2

The subject of the next assay is CASKI. The description is as above. The conditions noted are these: Gynecologic cancer cell panel viability, ATPlite luminescence, 48 h; series mostly up to 57.5 µM. A digest of the protocol:
as §2

The subject of a further assay is Es-2. Described as above. To be noted: Gynecologic cancer cell panel viability, ATPlite luminescence, 48 h; series mostly up to 57.5 µM. A digest of the protocol: as §2
In the next assay the test system is HeLa. The assay is described as above. To be noted: Gynecologic cancer cell panel viability, ATPlite luminescence, 48 h; series mostly up to 57.5 µM. In outline: as §2
The test system of a further assay is Hek293T. Described as above. The conditions noted are these: Gynecologic cancer cell panel viability, ATPlite luminescence, 48 h, control line for the selectivity index; series mostly up to 57.5 µM. In outline:
as §2

In the next assay the test system is JEG-3. The description is as above. To be noted: Gynecologic cancer cell panel viability, ATPlite luminescence, 48 h; series mostly up to 57.5 µM. A digest of the protocol: as §2
Another assay has as its system PA-1. Described as above. To be noted: Gynecologic cancer cell panel viability, ATPlite luminescence, 48 h; series mostly up to 57.5 µM. In outline:
as §2

In another assay the test system is Tov-21-G. Described as above. The conditions noted are these: Gynecologic cancer cell panel viability, ATPlite luminescence, 48 h; series mostly up to 57.5 µM. A digest of the protocol: as §2
Another assay relates to Tov112D. The description is as above. The conditions noted are these: Gynecologic cancer cell panel viability, ATPlite luminescence, 48 h; series mostly up to 57.5 µM. A digest of the protocol: as §2
Assay [1] in a line: Drug repurposing screens with cells derived from glioblastoma tumor samples (AID 1345199). Further: nearly all actives have a fitted effect of over 40% in size. Further: potency means the concentration at half of the fitted maximal effect. To be noted: GBM patient neurospheres viability, ATP luminescence, 48 h. In outline: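 Four patient lines of CD133+ GBM neurospheres were screened at several concentrations; hits were retested in those lines plus three slower-growing GBM lines, using 48-hour treatment and ATP-based viability.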

The subject of another assay is SKOV3. As to the kind of experiment: Primary qHTS to identify gynecologic anti-cancer compounds using libraries of approved drugs and bioactive compounds (AID 1345084). Further: nearly all actives have a fitted effect of over 55% in size. The conditions noted are these: Gynecologic cancer cell panel viability, ATPlite luminescence, 48 h; series mostly up to 57.5 µM. A digest of the protocol:
as §2

For the next assay, the system named is WaGa. Put plainly: qHTS assay to identify novel small-molecules to repurpose for Merkel cell carcinoma treatment (AID 1296009). Further: nearly all actives have a fitted effect of over 60% in size. The conditions noted are these: MCC and control cell lines, CellTiter-Glo viability, 72 h; series mostly up to 46 µM. In outline:
as §1

The test system of the next assay is OV90. As to the kind of experiment: Primary qHTS to identify gynecologic anti-cancer compounds using libraries of approved drugs and bioactive compounds (AID 1345084). Further: nearly all actives have a fitted effect of over 55% in size. To be noted: Gynecologic cancer cell panel viability, ATPlite luminescence, 48 h; series mostly up to 57.5 µM. A digest of the protocol: as §2
On the technique in general: Quantitative high-throughput screening tests each substance at several concentrations.

Where [2] appears, read: at 46.1 µM (top of the series), tumour line C.
Where [3] appears, read: at 45.9 µM (top of the series), tumour line B.
Where [4] appears, read: at 45.9 µM (top of the series), tumour line D.

Molecules are shown by their SMILES. Records with an inconclusive call do not appear. A number with no mark means an inactive call. Activity calls are given as the source filed them. The call rests on the fitted dose curve; in most records, active means well fitted curve in the direction sought with a large enough effect; inconclusive means small, poorly fitted or top-dose-only effect, or another doubt; inactive means no such curve, though single readings can be large; an effect the other way counts as inactive or inconclusive.
On the % scale 0 is the no-effect control and ±100 the full control effect.

Consider `NC(N)=N/N=C/c1c(Cl)cccc1Cl`, for which the Potency result in the assay with MCC-13, in the assay on MCC-26, with MKL-1, with MKL-2, in the assay on UISO and in the assay with C33A was “inactive” throughout. Also, the Potency entry in the assay on CAOV3, in the assay with CASKI, with Es-2, with HeLa, in the assay on Hek293T and in the assay on JEG-3 was “inactive” each time. Further, the Potency result in the assay on PA-1, in the assay on Tov-21-G and in the assay with Tov112D was “inactive” throughout. In addition, the activity, negative = cell killing in [1] (setting [2]) was 0.325%. Besides, the Potency in [1] (tumour line A) was 15.8 µM (active).
As to `Cc1nc2sccn2c(=O)c1CCN1CCC(=C(c2ccc(F)cc2)c2ccc(F)cc2)CC1`, the Potency result in the assay on MCC-13, in the assay with MCC-26, with MKL-1, with UISO, in the assay with C33A and in the assay with CAOV3 was “inactive” in each case. Also, the Potency entry in the assay on CASKI, in the assay with Es-2, in the assay with HeLa, with Hek293T, with JEG-3 and in the assay on PA-1 was “inactive” throughout. In addition, the Potency entry in the assay with SKOV3, in the assay with Tov-21-G and with Tov112D was “inactive” throughout.
Consider `CC(N=C(NC#N)Nc1ccncc1)C(C)(C)C` (stereo not drawn), for which the Potency result in the assay with MCC-13, in the assay with MCC-26, in the assay with MKL-1, with MKL-2, in the assay on UISO and in the assay with WaGa was “inactive” throughout. Also, the Potency entry with C33A, in the assay with CAOV3, in the assay with CASKI, in the assay with Es-2, in the assay on Hek293T and with OV90 was “inactive” each time. Also, the Potency result with PA-1, with SKOV3, in the assay on Tov-21-G and in the assay on Tov112D was “inactive” in each case. For the same compound, the activity, negative = cell killing was -17.7% in assay [1] (setting [3]), -6.7% in assay [1] (setting [4]) and -1.36% in assay [1] (setting [2]).
For the compound `C=CCc1ccccc1OCC(O)CNC(C)C` (stereo not drawn), the Potency entry with MCC-13, with MCC-26, with MKL-1, in the assay with MKL-2, in the assay with UISO and with WaGa was “inactive” each time. The Potency entry in the assay on C33A, in the assay on CASKI, in the assay on Es-2, in the assay with HeLa, with Hek293T and in the assay on JEG-3 was “inactive” throughout. Also, the Potency entry with OV90, in the assay on PA-1, in the assay with SKOV3, in the assay with Tov-21-G and in the assay on Tov112D was “inactive” each time. In addition, the results for the activity, negative = cell killing in assay [1] (setting [3]), in assay [1] (setting [4]) and in assay [1] (setting [2]) were -18%, -4.74% and -6.66%, respectively.
`CN1C[C@H](C(=O)N[C@]2(C)O[C@@]3(O)[C@@H]4CCCN4C(=O)[C@H](Cc4ccccc4)N3C2=O)C[C@@H]2c3cccc4[nH]cc(c34)C[C@H]21`: the Potency entry in the assay with MCC-13, in the assay on MCC-26, in the assay on MKL-1, in the assay on MKL-2, with UISO and with WaGa was “inactive” in each case. Further, the Potency result with CAOV3, in the assay on CASKI, in the assay on Es-2, in the assay with HeLa, in the assay on Hek293T and with JEG-3 was “inactive” in each case. The Potency result in the assay on OV90, in the assay with PA-1, in the assay on SKOV3, with Tov-21-G and in the assay on Tov112D was “inactive” in each case. The activity, negative = cell killing in assay [1] (setting [3]) is -29.3%; in [1] (setting [2]) it was 4.11%. The Potency in assay [1] (tumour line A) was 10 µM (active).
Take `O=C(CCCN1CCC(O)(c2cccc(C(F)(F)F)c2)CC1)c1ccc(F)cc1`: the Potency result in the assay with MCC-13, with MCC-26, with MKL-1, in the assay on UISO, in the assay with WaGa and with C33A was “inactive” throughout. Further, the Potency entry in the assay with CAOV3, in the assay on CASKI, in the assay on Es-2, with HeLa, with Hek293T and in the assay on JEG-3 was “inactive” each time. For the same compound, the Potency result in the assay on PA-1, in the assay on SKOV3, with Tov-21-G and with Tov112D was “inactive” throughout.
As to `NC(=O)c1ncn([C@@H]2O[C@H](CO)[C@@H](O)[C@H]2O)c1O`, the Potency result in the assay with MCC-13, in the assay on MCC-26, with MKL-1, with MKL-2, in the assay on UISO and in the assay with WaGa was “inactive” in each case. Moreover, the Potency result in the assay with C33A, with CAOV3, with CASKI, in the assay with Es-2, with Hek293T and in the assay on JEG-3 was “inactive” throughout. Further, the Potency entry in the assay with OV90, with PA-1, with SKOV3, with Tov-21-G and in the assay with Tov112D was “inactive” in each case. For the same compound, the activity, negative = cell killing was -12.1% in assay [1] (setting [3]); 11.4% in assay [1] (setting [4]); -0.128% in assay [1] (at 46 µM (top of the series), tumour line A); -22.4% in assay [1] (setting [2]).
